The full list was thinned out, with hits kept by preference.
Algae TAG accum: inducers of TAG accumulation in Chlamydomonas, primary screen, qHTS, Chlamydomonas reinhardtii. Nile Red fluorescence, 72 h. calls only at 10 µM (by protocol). 0.84% of 44,000 active. AID 1159537, 2015; call rule not given here;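 also: hits raise Nile Red signal meaning more stored TAG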
Starred values were filed as active, the others as inactive; i = inactive; + = active, no number.

SMILES	Algae TAG accum
CC(C)(C)c1csc(NC(=O)c2ccc(N3CCOCC3)c([N+](=O)[O-])c2)n1	+
COc1ccc(CNC2CCCCC2C)cc1 (centres undefined)	i
COc1cc(C(=O)Nc2cccc(NC(=O)c3ccccc3)c2)cc(OC)c1OC	i
Cc1ccc2nc(NC(=O)C3CCCCC3C(=O)O)sc2c1 (centres undefined)	i
O=C1c2ccc(Oc3ccc4c(c3)C(=O)N(c3nccs3)C4=O)cc2C(=O)N1c1nccs1	i
COc1ccc(OC)c(NS(=O)(=O)c2ccc(NC(=O)c3ccccc3Cl)cc2)c1	i
Cc1[nH]nc2c1[C@H]1[C@@H](C2)C1(C)C	i
Cn1cccc1CN1CCN(Cc2ccco2)CC1	i
O=C(Nc1ccc(Cl)cc1)c1ccccc1Br	i
CCOc1ccc(C(=O)N2CCN(CC)CC2)cc1	i
Cc1cccc(-c2cc(NC(=O)c3ccc([N+](=O)[O-])cc3)n[nH]2)c1	+
O=[N+]([O-])c1ccc(N2CCN(S(=O)(=O)c3cccc4cccnc34)CC2)cc1	i
COC(=O)Nc1ccccc1Oc1ccccc1	i
O=C(O)C1CCN(C(=O)c2ccc(F)cc2)CC1	+
COc1ccc(-c2noc(COc3ccc(Br)cc3C)n2)cc1OC	i
COCCC(=O)NC12CC3CC(CC(C3)C1)C2	i
O=C(O)c1ccc(NC(=O)c2ccccc2Cl)cc1	i
COc1cccc(NC(=O)COc2ccccc2[N+](=O)[O-])c1	i
Cc1cc(C)c(OCCCCN2CCNCC2)c(C)c1	+
CCCNC1=C(N(C(C)=O)c2cccc(F)c2)C(=O)c2ccccc2C1=O	i
Cc1ccc(NC(=O)NC2CCCCC2)c(Br)c1	i
CCOc1cc(C(=O)Nc2ccc([N+](=O)[O-])cc2Cl)cc(OCC)c1OCC	i
COc1ccc(C(=O)c2c(NC(C)=O)c(C#N)c(C)n2-c2ccccc2)cc1	i
CCOC(=O)N1CCN(CC(O)COCCC23CC4CC(CC(C4)C2)C3)CC1 (centres undefined)	i
O=[N+]([O-])c1ccc(CN2CCN(C3CCN(Cc4ccccc4)CC3)CC2)cc1	i
SMILES	Algae TAG accum
Clc1ccc(OCCn2ccnc2)c(Cl)c1	i
Cc1ccccc1C(=O)Nc1ccc([N+](=O)[O-])cc1	i
Cc1ccc(Cl)cc1NC(=O)c1ccccc1NC(=O)c1ccco1	i
Cc1cc(C(=O)NCC2CCCO2)ccc1[N+](=O)[O-] (centres undefined)	i
Clc1cccc(CN2CCC(N3CCCCCC3)CC2)c1	i
O=C(Nc1ccccc1F)c1ccc(Br)cc1	i
Cc1ccc(C)c(N2CCN(C(=O)C3CCC3)CC2)c1	i
COc1cc(C2C3=C(CCCC3=O)N(C)C3=C2C(=O)CCC3)ccc1OCc1ccccc1Cl	i
O=C(Nc1ccccc1C(=O)NCc1ccccc1)c1ccc([N+](=O)[O-])cc1	+
CN(c1ccc(C(=O)NC2CCCCCC2)cc1)S(=O)(=O)c1ccccc1	+
COc1ccc(-c2nc3c4c5c(sc4ncn3n2)CCCC5)cc1	i
Cc1ccc(C(=O)Nc2ccc3oc(-c4ccncc4)nc3c2)cc1C	+
CCn1c(SCC(=O)Nc2ccc(Br)cc2)nnc1-c1cccs1	i
COc1cc(NC(C)=O)ccc1NC(=O)c1cccs1	i
CCn1c(=N)c(C#N)cc2c(=O)n3cc(C)ccc3nc21	i
CC(C)c1ccc(C(=O)Nc2ccccc2C(N)=O)cc1	i
Nc1nc(-c2ccc(NC(=O)c3ccc(Cl)cc3)cc2)cs1	i
Cc1cc(F)c(F)cc1C(=O)n1cncn1	i
COc1ccc(CN2CCN(C/C=C/c3ccccc3)CC2)c(O)c1	i
COc1ccc(N2C(=O)CC(N3CCC(C(O)(c4ccccc4)c4ccccc4)CC3)C2=O)cc1 (centres undefined)	i
CCN1CCN(CC2CC3C=CC2C3)CC1 (centres undefined)	i
CCC(C)c1ccccc1OCCN1CCCC1 (centres undefined)	i
COc1cc([N+](=O)[O-])ccc1NS(=O)(=O)c1ccc(NC(C)=O)cc1	i
Cc1cc(Br)ccc1OCCOCCn1cnc2ccccc2c1=O	i
O=C(Nc1ccc(Oc2ccccc2)cc1)C1CCN(C(=O)c2cccs2)CC1	i
SMILES	Algae TAG accum
CCN(CC)CC(=O)Nc1ccc(Br)cc1	+
Cc1cc(C)c(OCCCN2CCCC2)c(C)c1	i
O=C1C2C(C(=O)N1c1nccs1)C1C=CC2C12CC2 (centres undefined)	i
Clc1ccc(OCCCN2CCOCC2)c(Br)c1	+
Cc1ccc(C)c(C2C(C#N)=C(N)OC3=C2C(=O)CC(C)(C)C3)c1 (centres undefined)	i
COc1ccc(C(C)NC(=O)c2ccc(C)s2)cc1 (centres undefined)	i
Cc1ccc(OCCCCN2CCOCC2)cc1	+
Cc1ccc(C(=O)Nc2ccccc2C(=O)NC(C)C)cc1[N+](=O)[O-]	+
COc1ccc(S(=O)(=O)N(CC(=O)Nc2ccccc2F)c2cc(C)cc(C)c2)cc1OC	i
Cc1cc(Cl)ccc1OC(C)C(=O)N1CCN(c2ccc([N+](=O)[O-])cc2)CC1 (centres undefined)	i
CN(C)C1=C(Nc2cccc(Cl)c2)C(=O)c2ccccc2C1=O	i
Cc1ccccc1C(=O)Nc1cccc(NC(=O)c2ccc(C)c([N+](=O)[O-])c2)c1	i
O=[N+]([O-])c1ccc(OCCCCN2CCCCC2)cc1	i
CN1CCN(CCCOc2ccc(Cl)c(Cl)c2)CC1	i
CC1(C)CC(n2c(SCC#N)nc3c(c2=O)C2(CCCC2)Cc2ccccc2-3)CCO1 (centres undefined)	i
c1cc2c(cc1CN1CCOCC1)OCO2	i
O=C(CCc1ccccc1)Nc1nnc(-c2ccncc2)s1	i
CN1CCN(CC#CC=C(c2ccccc2)c2ccccc2)CC1	+
N#Cc1cccc(NC(=O)CCC(=O)O)c1	i
C=C(C)CN(CC)C(=O)C1CCN(Cc2ccc(Cl)cc2)CC1	+
COc1cccc(N(CC(=O)N2CCC(Cc3ccccc3)CC2)S(C)(=O)=O)c1	i
c1ccc(OCCN2CCCC2)cc1	i
ClC1(Cl)CC1Cc1ccc2c(c1)OCCO2 (centres undefined)	i
COc1ccc(-c2nc3cc(NC(=O)c4ccccc4)ccc3o2)cc1	i
Cc1ccc(NS(=O)(=O)c2ccc(NC(=O)c3ccc(CN4CCOCC4)cc3)cc2)c(C)c1	i
SMILES	Algae TAG accum
COc1ccccc1Cn1c(C(C)O)nc2ccccc21 (centres undefined)	+
Brc1ccc(CN2CCN(c3ccccc3)CC2)s1	i
CCSc1ccc(C(=O)Nc2ccc(Cc3ccncc3)cc2)cc1[N+](=O)[O-]	+
Cc1cc(Br)ccc1OCCCCN1CCN(C)CC1	+
COc1cc(NC(=O)c2ccccc2)c(OC)cc1NC(=O)Cc1ccc(Cl)cc1	i
COc1ccc(C(=O)Nc2cccc(I)c2)c(OC)c1	i
Cc1cccc(C(=O)Nc2ccc(Br)cc2C)c1	i
NC(=O)C1CCN(C2CC(=O)N(c3ccc(F)cc3)C2=O)CC1 (centres undefined)	i
COc1cccc(CN2CCN(Cc3ccc(F)cc3)CC2)c1OC	+
CN1CCC(N(C)Cc2ccc([N+](=O)[O-])cc2)CC1	i
O=S(=O)(c1ccc(F)cc1)N1CCN(c2ccccc2)CC1	i
O=C(CCN1C(=O)c2ccc([N+](=O)[O-])cc2C1=O)Nc1ccccc1-c1ccccc1	i
COc1ccc(OC)c(NC(=O)C2=C(C)NC(=O)NC2c2ccccc2Br)c1 (centres undefined)	i
COc1ccc(C(O)=C2C(=O)C(=O)N(Cc3cccnc3)C2c2cccc([N+](=O)[O-])c2)cc1 (centres undefined)	i
Cc1cc(OCC(N)=O)cc(C)c1Br	i
COc1ccc(N(CC(=O)Nc2ccc(Br)cc2)S(C)(=O)=O)cc1OC	i
O=C(CN1CCCCCC1)Nc1cccc2c1OCO2	i
